In PubChem BioAssay (NCI):
This is part of a sample that, as a whole, favours compounds with a hit. Of some 83,000 tested, about 20% had one in any assay.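 Compound tested at a single concentration for 48 hours in 96-well plates; a percent growth value below 10 was scored as active.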 A number with no mark means an inactive call. Activity calls are given as the source filed them.

Test system: HL-60(TB) leukemia
Experiment: NCI-60 one-dose screen, 48 h (100 = growth as untreated, 0 = no growth, -100 = all killed)
Conditions: 10 µM unless noted

| Structure (SMILES) | growth |
| --- | --- |
| O=C1C=CC2=C3c4cc(O)c(O)cc4CC3(O)COC2=C1O (centres undefined) | 102% |
| O=c1sn(-c2cccc3ccccc23)c(=O)n1Cc1ccccc1 | 51.2% |
| COc1cc(/C=C/C(=O)c2ccc(Nc3nc(Nc4ccc(F)cc4)nc(Nc4ccc(Cl)cc4)n3)cc2)cc(OC)c1OC | -32.1% (active) |
| CC1(C)CC[C@]23CC[C@]4(C)[C@H](CC[C@@H]5[C@@]6(C)C/C(=C/c7ccncc7)C(=O)C(C)(C)[C@@H]6CC[C@]54C)[C@H]2[C@H]1OC3=O | 43% [100 µM] |
